The results in this text go back to PubChem BioAssay AID1347076 (National Center for Advancing Translational Sciences (NCATS), 2019).

Screen size: about 400,000 compounds; about 13,000 (3.2%) were called active. A call without a number means that no potency is given here. Inconclusive results (about 18%) are left out. This is one part of a sample in which actives are shown more often than they occur. The call rests on the fitted dose curve; in most records, active means well fitted cell-killing curve with a large enough effect; inconclusive means small, poorly fitted or top-dose-only effect, or effect the other way; inactive means flat fitted curve, though single readings scatter.
Potency means the concentration at half of the fitted maximal effect.

The nature of this experiment: qHTS assay for MDR1-selective chemotherapeutics: Primary screen using the drug-selected MDR subline cells KB-V1. Further: nearly all actives have a fitted effect of over 60% in size. The following applies: KB-V1 MDR cells viability, CellTiter-Glo, 72 h; series mostly up to 46.1 µM. Put shortly: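 KB-V1, DMEM (no phenol red) + 10% FBS; cpd pin-transferred, titration series; 72 h, 37 degrees C; CellTiter-Glo, luminescence. Data normalized, curve-fit.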
(In general: Quantitative high-throughput screening tests each substance at several concentrations.)
In the case of `Cc1cc(C)cc(NC(=O)CSc2ccccc2)c1`, the Potency result is “inactive”. With `Cc1cccc(CSc2nnc(Cn3c(=O)sc4ccccc43)n2C)c1`, the Potency result was “inactive”.

In the case of `O=C1CC[C@@H](C(=O)N2CSC[C@@H]2C(=O)Nc2ccc(C(F)(F)F)cc2)N1`, the Potency result is “inactive”. Turning to `CCOC(=O)Cn1c(SC)nc2sc3c(c2c1=O)CC(C)(C)OC3`, the Potency result is “inactive”. As for `C=CCn1c(CCc2ccc(OC(C)C)cc2)n[nH]c1=S`, the entry is “inactive”; as for `CN(C)c1ccc(/C=C/C=C/c2ccnc3ccccc23)cc1`, 6.51 µM (active); as for `COc1ccc(-n2nc3c(c2NC(=O)Cc2cccc(C)c2)CS(=O)C3)cc1` (centres undefined), “inactive”. In the case of `CC(Sc1nnc2c(n1)C1CCC2(C)C1(C)C)C(=O)Nc1ccccc1` (centres undefined), the Potency was 20.6 µM (active). As for `O=C(NCc1ccc(F)cc1)c1ccc2nc(N3CCCCC3)sc2c1`, the Potency result is “inactive”. For the compound `CCCN(CCC)C(=O)Cn1c(=O)n(-c2ccc(Cl)cc2)c(=O)c2c3c(sc21)CCCCC3`, the Potency result is “inactive”. On to `CCc1nc2c(OCCOc3ccccc3)cccn2c1N(C)C(=O)c1ccccc1F`, for which the Potency entry was “inactive”. To `CCS(=O)(=O)N1Cc2ccccc2CC1C(=O)Nc1nc2ccc(F)cc2s1` (centres undefined) belongs 14.6 µM (active).

Turning to `COc1cccc(OCCn2c(-c3ccc(Br)cc3)nc3ccccc3c2=O)c1`, the Potency entry was “inactive”. `CCOC(=O)C1(CCOC)CCN(Cc2ccc(C(=O)OC)cc2)CC1`: the Potency result is “inactive”. As for `O=S(=O)(Nc1ccc2nc(-c3cccc(Cl)c3)oc2c1)c1ccccc1`, the Potency result was “inactive”. `Cc1cccc(CN2CCN(C3CN(Cc4ccccc4)S(=O)(=O)C3)CC2)c1` (centres undefined): the Potency result was “inactive”. On to `Cc1ccc(NC(=O)C2CCCN2C(=O)OCc2ccccc2)cc1C` (centres undefined), for which the Potency result was “inactive”. In the case of `O=c1c(-c2cccc(Cl)c2)c[nH]n1-c1ccccc1`, the Potency result was “inactive”. On to `CCNC(=O)C1CCCN(C(=O)c2ccc(OC)cc2OC)CC1` (centres undefined), for which the Potency entry was “inactive”. For the compound `Cc1ccc(S(=O)(=O)N(Cc2cc3ccccc3[nH]c2=O)CC2CCCO2)cc1` (centres undefined), the Potency entry is “inactive”. For `CCn1c(NCCc2ccc(OC)c(OC)c2)nc2c1c(=O)n(C)c(=O)n2C`, the Potency is 4.61 µM (active). For `Cn1c(=O)c2c(nc(NCCc3ccccc3)n2Cc2ccccc2Br)n(C)c1=O`, the Potency entry is “inactive”. As to `CC1(C)OC(=O)C2=C(C[C@@H](C3CC3)O[C@H]2CCc2cccc(Cl)c2)O1`, the Potency result was “inactive”. With `O=C(c1cc(-c2ccc(F)cc2)on1)N1CCN(c2ccc(F)cc2)CC1`, the Potency result was “inactive”. As for `O=C(NNC(=O)c1ccc(-c2ccccc2)cc1)Nc1ccccc1`, the Potency entry is “inactive”. Take `CNc1cncc(-c2cccc(C(=O)N3CCOCC3)c2)n1`: the Potency result was “inactive”. With `O=C1c2ccccc2C(=O)N1c1ccc(S(=O)(=O)N2CCOCC2)c2ccccc12`, the Potency entry was “inactive”. In the case of `CCN(CCN(C)C)C(=O)c1ccc2nc(C)c(N(C)C(=O)CCc3ccccc3)n2c1`, the Potency entry was “inactive”.

On to `COc1cccc(NC(=O)C2(C)CCN2Cc2ccccc2Cl)c1` (centres undefined), for which the Potency result was “inactive”.

As to `CCN(CC)CCn1c(N)c(S(=O)(=O)c2ccccc2)c2nc3ccccc3nc21`, the Potency result was “inactive”.

On to `CC(C)Cc1nc(Nc2ccc(S(=O)(=O)N3CCCC3)cc2)c2nnn(Cc3ccccc3)c2n1`, for which the Potency is 20.6 µM (active). As for `COc1cc(Cl)c(C)cc1NC(=O)CSc1nnc(-c2ccco2)n1CC(C)C`, the Potency was 4.11 µM (active). For `COc1ccccc1CNc1nccn(-c2ccc(F)cc2)c1=O`, the Potency result was “inactive”. With `CCN(CC)S(=O)(=O)c1ccc(OC)c(NC(=O)CCc2c(C)noc2C)c1`, the Potency entry was “inactive”. For the compound `O=C1OCCC1=COCCCCOC=C1CCOC1=O`, the Potency entry is “inactive”. `O=C(NCc1cccc(C(F)(F)F)c1)c1ccc2sc(COCCO)nc2c1`: the Potency result is “inactive”. As to `CN(C)S(=O)(=O)c1cccc(NC(=O)COC(=O)/C=C/c2cccs2)c1`, the Potency entry was “inactive”. To `Cc1cccc(C(=O)C(O)(c2ccccc2)C2CCCCC2=O)c1` (centres undefined) belongs “inactive”; to `COCc1ccc(C(=O)N2CCc3c([nH]c4ccccc34)C2c2ccccn2)s1` (centres undefined), 18.4 µM (active). For `COc1ccc2[nH]c(C(=O)N3CCN(C)CC3)c(C)c2c1`, the Potency result was “inactive”.

As to `CC(C)CCNC(=O)CN(C(=O)Cn1nnc(-c2ccc(F)cc2)n1)C1CCCC1`, the Potency was 10.3 µM (active). Consider `C[C@H]1CN([C@@H](C)CO)C(=O)CCCn2cc(nn2)CO[C@@H]1CN(C)C(=O)Nc1ccccc1`, for which the Potency entry was “inactive”. As to `Oc1[nH]c2ccccc2c1N=Nc1c(F)c(F)c(F)c(F)c1F`, the Potency result was “inactive”. For `Cc1ccc(S(=O)(=O)N2CCN(c3ncnc4ccccc34)CC2)cc1`, the Potency result was “inactive”. Turning to `Cc1ccc2cccc(NC(=O)C(C)Oc3ccc(C)c(C)c3)c2n1` (centres undefined), the Potency result was “inactive”. To `CCOc1cc(/C=N/NC(=O)c2c(C)nc3ccc(Cl)cn23)ccc1O` belongs “inactive”. As for `COc1ccc(C(C)C)cc1-c1ccc2nncn2c1`, the entry is “inactive”; as for `CCc1ccc(N(CC(=O)Nc2sc3c(c2C(=O)OC)CCCC3)S(C)(=O)=O)cc1`, 9.2 µM (active). In the case of `O=C(NCc1ccccc1)C1CNCC(C(=O)NCc2ccccc2)C1` (centres undefined), the Potency result was “inactive”. To `O=C(CS(=O)(=O)c1cccc2nsnc12)N1CCN(c2cccc(Cl)c2)CC1` belongs “inactive”; to `Cc1ccc(C(O)P(=O)(OC(C)C)c2ccc(N(C)C)cc2)cc1` (centres undefined), “inactive”.

As for `CN(c1ccccc1)S(=O)(=O)c1ccc(Cl)c(C(=O)OCC(=O)NCc2ccco2)c1`, the Potency entry is “inactive”. As to `Cn1cccc1/C=N/NC(=O)CNc1cccc2ccccc12`, the Potency result is “inactive”. With `COc1cc(C(=O)Nc2ccc(OCc3cc(=O)n4cc(C)sc4n3)cc2)cc(OC)c1OC`, the Potency result is “inactive”. Take `Cc1ccc(S(=O)(=O)N[C@H]2CCC[C@@H]2O)cc1`: the Potency result is “inactive”. For the compound `Fc1ccc(-n2ncc3c(Nc4ccc(Oc5ccccc5)cc4)ncnc32)cc1`, the Potency result was “inactive”. As for `CC(=O)/C(=N\Nc1ccc(Cl)cc1Cl)Sc1cccc2cccnc12`, the Potency was 18.4 µM (active).

On to `COc1cccc(OCCOc2cccc(/C=N/n3cnnc3)c2)c1`, for which the Potency is 18.4 µM (active).

Consider `CCc1cc(=O)oc2cc(OCC(=O)N3CCCc4ccccc43)ccc12`, for which the Potency result is “inactive”. `O=C(Nc1cccc(Cc2ccccc2)c1)Nc1ccc2nc([C@@H]3O[C@H](CO)[C@@H](O)[C@H](O)[C@H]3O)[nH]c2c1`: the Potency entry was “inactive”. With `CN(c1ccccc1)S(=O)(=O)c1cccc(NC(=O)Cc2ccc(Cl)cc2)c1`, the Potency was 5.8 µM (active). With `CCC(C(=O)Nc1cccc(Cl)c1C)n1nc(-c2ccc(C)cc2)ccc1=O` (centres undefined), the Potency result was “inactive”.

Consider `COc1ccc(-n2nnnc2-c2nc3ccccc3s2)cc1`, for which the Potency entry is “inactive”. To `O=C1CCC(=O)N1CCC(=O)N(C(=O)NC1CCCCC1)C1CCCCC1` belongs “inactive”; to `CCOC(=O)c1ccc(NC(=O)c2c(NCc3cccc(OC)c3)sc3c2CCC3)cc1`, “inactive”.

For `CCOc1ccccc1N(CC)C(=O)c1cc2ccc3cccnc3c2[nH]1`, the Potency result is “inactive”.

In the case of `COc1ccccc1CNC(=O)c1ccccc1NC(=O)c1nsc2ccccc12`, the Potency entry is “inactive”. As to `COCCNS(=O)(=O)c1cc(-c2nn3c(C)nnc3c3ccccc23)ccc1C`, the Potency entry is “inactive”. For `CCC(C)NCCOCCOc1ccc(Br)cc1C` (centres undefined), the Potency was 20.6 µM (active). With `O=C(COC(=O)c1ccc(S(=O)(=O)N2CCCCCC2)cc1)Nc1ccccc1C(F)(F)F`, the Potency entry is “inactive”. For `COc1ccccc1Cc1c(-c2ccc(Cl)cc2)nc2c3ccccc3ccn12`, the Potency result was “inactive”. Regarding `CCOc1ccccc1NC(=O)Cn1nnc(C(=O)NCc2cccs2)c1N`, the Potency was 0.58 µM (active).

In the case of `COc1ccc(C(=O)/C=C/c2ccc(OC3CSC3)cc2)cc1`, the Potency entry was “inactive”. Take `O=C(CN1CCN(c2ccc(F)cc2)CC1)Nc1ccccc1`: the Potency entry is “inactive”.

In the case of `Cc1ccc(NC(=O)[C@H](Cc2ccccc2)NC(=O)CC[C@H]2O[C@@H](n3ccc(=O)[nH]c3=O)[C@H](O)[C@@H]2O)cc1C`, the Potency entry was “inactive”. For `O=Nc1c(O)cc(O)c2ccccc12`, the Potency result is “inactive”. As for `O=C(NC(c1ccco1)c1cc(Cl)c2cccnc2c1O)c1ccccc1` (centres undefined), the entry is “inactive”; as for `Cc1cc(C)cc(NC(=O)CCS(=O)(=O)c2cc3c4c(c2)CCN4C(=O)CC3)c1`, “inactive”. For `CCCNC(=O)C1(C)CCN(Cc2csc(-c3ccc(Cl)cc3)n2)C1` (centres undefined), the Potency entry is “inactive”. To `COc1ccc(N(CCC#N)S(=O)(=O)c2ccc(Cl)cc2)cc1` belongs 16.4 µM (active); to `COc1cc(CN2CCCN(C)CC2)c([N+](=O)[O-])cc1OC`, “inactive”; to `COc1ccc(CCNC(=O)CCCCn2c(=O)c3ccccc3n(Cc3ccccc3)c2=O)cc1OC`, “inactive”. As to `Cc1ccc(-c2nc3cccc(C)n3c2Nc2ccc3c(c2)OCCO3)cc1`, the Potency entry is “inactive”.

Regarding `COc1cc(NC(=O)C2CC(c3ccccc3O)=NO2)c(OC)cc1Cl` (centres undefined), the Potency entry was “inactive”. On to `CC(=O)Nc1ccc2nc(NC(=O)CS(=O)(=O)c3ccc(F)cc3)sc2c1`, for which the Potency result is “inactive”. As to `CCCCCCOc1ccc(OC(=O)c2cccnc2)cc1`, the Potency result is “inactive”. Consider `O=C1CC2(CCCCC2)Oc2ccc(OCC(=O)N3CCOCC3)cc21`, for which the Potency is 11.6 µM (active). As for `CCCCCCN1CCN(C2CN(Cc3cn(Cc4ccc(F)cc4)nn3)S(=O)(=O)C2)CC1` (centres undefined), the entry is “inactive”; as for `Cc1ccc(-c2n[nH]c(=S)n2/N=C/c2cc3c(cc2[N+](=O)[O-])OCO3)cc1`, 8.2 µM (active); as for `Cc1ccc(SCC(=O)Nc2ccc3c(c2)OCCO3)cc1`, “inactive”. To `C[C@H]1CN([C@@H](C)CO)C(=O)CCCn2cc(nn2)CO[C@@H]1CN(C)S(=O)(=O)c1ccccc1C#N` belongs “inactive”; to `CCOc1ccc(S(=O)(=O)c2cn(Cc3ccc(OC)cc3)c3ccc(F)cc3c2=O)cc1`, “inactive”. Take `COc1ccc(NC(=O)CNC(=O)Cc2ccccc2)cc1OC`: the Potency result is “inactive”. In the case of `NC(CSC(c1ccccc1)(c1ccccc1)c1ccc(-c2ccccc2)cc1)C(=O)O` (centres undefined), the Potency result is “inactive”. `O=C1c2ccccc2C(=O)c2c1cccc2N1CCN(Cc2ccccc2)CC1`: the Potency is 18.4 µM (active). On to `O=C(c1cc(Cl)cc(Cl)c1)N1CCC(=O)N(C(COCc2ccccc2)Cc2ccccc2)CC1` (centres undefined), for which the Potency entry was “inactive”. Take `CCC(=O)N1CCCC1(C)C(=O)Nc1ccc2c(c1)CCN2C(C)=O` (centres undefined): the Potency result was “inactive”. Regarding `Cc1ccc(S(=O)(=O)/N=C(/Nc2ccccn2)c2ccc(Cl)cc2)cc1`, the Potency result was “inactive”. Turning to `COc1ccc(S(=O)(=O)N2CCC(C(=O)N3CCOCC3)CC2)cc1OC`, the Potency result was “inactive”.
